Compound activity as filed in PubChem.
S1P4 ag: S1P4 receptor agonists, primary screen, cell-based | Sphingosine 1-phosphate receptor 4 (Homo sapiens), O95977 | S1P4-expressing cell line, agonist reporter assay | activation, % at 4.98 µM | 0.35% of 220,000 active; in the data active = activation above about 11%;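 also: 0% = DMSO vehicle and 100% = reference agonist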
Target sequence (O95977 whole entry, looked up): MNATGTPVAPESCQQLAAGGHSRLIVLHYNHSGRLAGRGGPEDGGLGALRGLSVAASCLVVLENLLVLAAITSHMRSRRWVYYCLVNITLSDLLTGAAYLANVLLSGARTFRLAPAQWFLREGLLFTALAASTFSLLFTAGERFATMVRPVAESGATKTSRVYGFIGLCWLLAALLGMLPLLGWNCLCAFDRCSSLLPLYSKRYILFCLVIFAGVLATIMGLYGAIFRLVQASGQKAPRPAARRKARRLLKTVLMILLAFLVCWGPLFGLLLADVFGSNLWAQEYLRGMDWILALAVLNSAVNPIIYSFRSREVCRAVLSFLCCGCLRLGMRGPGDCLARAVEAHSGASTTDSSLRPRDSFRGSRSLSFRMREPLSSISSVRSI
S1P4 antag: S1P4 receptor antagonists, primary screen, cell-based; Sphingosine 1-phosphate receptor 4 (Homo sapiens), O95977; S1P4-expressing cells, antagonist mode, reporter read-out; inhibition, % at 4.98 µM; 0.26% of 220,000 active; AID 1510, 2009; in the data active = inhibition above about 29%;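 also: 0% = wells stimulated with agonist and 100% = vehicle wells without agonist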
Hsp70 act: Hsp70 transcriptional activators, primary screen, cell-based, HeLa, Hsp70 promoter luciferase, luminescence, 10 µM. HeLa Hsp70 promoter luciferase reporter; scaled: vehicle 0, proteasome-inhibitor control 100%. activation, % at 10 µM. 0.04% of 200,000 active;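 active = activation above the mean across all tested compounds plus 3 SD, cutoff set per campaign, cut at about 5.5% in these data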;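 also: 100% = MG132 at 30 µM as the positive control and 0% = DMSO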
CHOP inhibitor: inhibitors of CHOP promoter induction, primary screen, cell-based, unfolded protein response, luciferase reporter | CHO-K1 CHOP-promoter luciferase, tunicamycin-induced, 15-18 h | inhibition, % at 10 µM | 3.8% of 220,000 active | AID 2732, 2010;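 active = compounds that reduced the stress-induced luciferase reporter signal by more than about 70% of percent inhibition, limit read from the data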;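 also: 0% = tunicamycin plus vehicle and 100% = wells without tunicamycin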
* marks the source's active call; other numbers are inactive results; nt = no result given. The list is not random: actives were taken first. Their share in the collection is about 4.2%.

SMILES | S1P4 ag | S1P4 antag | Hsp70 act | CHOP inhibitor
CCOc1ccc2[nH]c(=O)c(CN(Cc3cccs3)Cc3nnnn3C(C)(C)C)cc2c1 | -0.2 | 0.8 | 0.0 | 95.9*
Cc1onc(-c2ccccc2)c1C(=O)NC(=S)NNC(=O)c1cc(-c2ccc(F)cc2)n[nH]1 | 1.5 | -10.9 | nt | 20.4
O=C(OCCN1CCCCC1)c1ccccc1Cl | 0.2 | -7.5 | -0.3 | -8.7
Cc1ccccc1NCc1ccc(O)c2ncccc12 | -0.2 | 5.0 | -0.3 | -32.9
COc1ccc(OC)c(/C=N/NC(=O)c2ccc3nc[nH]c3c2)c1 | 1.4 | 9.2 | nt | 1.8
Cc1c(NC(=O)C(C)n2cc([N+](=O)[O-])cn2)c(=O)n(-c2ccccc2)n1C (stereo unspecified) | 0.2 | -4.9 | -0.1 | 12.1
Cc1ccc(NC(=O)Cn2cncc2-c2ccc([N+](=O)[O-])cc2)cc1C | -0.1 | 10.4 | -0.2 | 81.4*
CCCN(CCC)c1nc(NC2CCN(C(=O)OCC)CC2)nc(OC)n1 | 1.1 | -6.5 | -0.2 | 71.7*
Cc1cccc(C)c1OCC(O)CN(Cc1ccccc1O)C1CCCCC1 (stereo unspecified) | 2.5 | -12.6 | -0.2 | 85.5*
OC(CNCc1ccc(Cl)cc1)(c1ccccc1)c1ccc(F)cc1 (stereo unspecified) | -2.1 | -13.7 | -0.3 | 75.3*
O=C(/C=C/c1ccccc1)NC1CCSC1=O (stereo unspecified) | 1.5 | -17.3 | -0.1 | 19.4
CCOC(=O)N1CCC(NCCNC(=O)c2ccccc2Cl)CC1 | -1.9 | -3.1 | 0.3 | 0.0
O=C(CSc1nc(N2CCCCC2)nc(N2CCCCC2)n1)Nc1nccs1 | 3.8 | 3.7 | -0.1 | 76.7*
COc1cc(-c2nc3ccc4ccccc4c3c3c2CCC3)ccc1O | 0.3 | -5.2 | -0.3 | 86.2*
Cc1c(C(=O)NN)[nH]c2ccc([N+](=O)[O-])cc12 | 0.7 | -6.2 | nt | -0.2
Cc1ccc(NC(=O)Nc2ccc([N+](=O)[O-])cc2)nc1 | -0.6 | -6.5 | -0.1 | 70.5*
CC1=CC(=O)C(C(C)C)=CC1=NC(=O)c1ccc(C)cc1 | -0.9 | -1.9 | -0.3 | 106.7*
Cc1ccsc1/C=N/NC(=O)Cc1ccc(Cl)cc1 | 0.5 | 9.8 | nt | 35.1
Cc1ccc2cc3c(NC(=O)c4ccco4)nn(CC(C)C)c3nc2c1 | 1.5 | -9.0 | -0.3 | 70.2*
Cc1oc2ccc(O)cc2c1C(=O)c1ccc(Cl)cc1 | 5.1 | -4.1 | -0.2 | 71.0*
COC(=O)c1oc2ccc(Br)cc2c1NC(=O)CCCN1C(=O)c2ccccc2C1=O | 0.4 | -10.6 | -0.4 | 94.7*
O=C(Nc1cccc(C(F)(F)F)c1)Nc1ccc(N2CCCC2)c(S(=O)(=O)Nc2ccccc2Cl)c1 | 0.7 | -9.8 | -0.2 | 75.6*
CCOc1ccccc1CNC(=O)C1CCN(C(=O)c2sccc2-n2cccc2)CC1 | 0.7 | -17.5 | 0.0 | 30.0
CCOc1ccc(NC(=O)c2ccccn2)cc1 | 0.6 | -16.4 | -0.9 | 47.0
COc1cccc(NC(=O)CSc2nc3c(c(=O)n2C)SC(C)C3)c1 (stereo unspecified) | 0.0 | -3.4 | -0.4 | 78.7*
SMILES | S1P4 ag | S1P4 antag | Hsp70 act | CHOP inhibitor
CC(Sc1nc(-c2ccccc2)cc(C(F)(F)F)n1)C(=O)N1CCCC1 (stereo unspecified) | 1.9 | -8.7 | 0.1 | 92.2*
Cc1ccc(-n2ncc(N(C)C)c(Cl)c2=O)cc1 | -1.1 | -5.6 | 0.0 | 28.2
Cc1ccc(CN2C(=O)N/C(=C\c3ccc(N4CCOCC4)cc3)C2=O)cc1 | 0.5 | -6.0 | -0.3 | 92.3*
Cc1cc(C)c(S(=O)(=O)N(CC(=O)O)C2CCCCC2)c(C)c1 | -1.3 | -6.4 | -0.2 | 23.4
O=S(=O)(Nc1ccc(S(=O)(=O)Nc2cccc3ccccc23)cc1)c1ccccc1 | -4.1 | 2.4 | -0.4 | -13.7
Cc1cc(=O)oc2cc3c(cc12)OCCO3 | -0.3 | -13.0 | -0.1 | 24.9
CC(C)c1ccccc1NC(=O)CNCCc1ccc(C(F)(F)F)cc1 | -1.1 | 5.4 | nt | 75.8*
Cc1ccc(N2CCN(CC(O)COc3cccc4ccccc34)CC2)cc1 (stereo unspecified) | 0.9 | -4.2 | nt | 86.0*
O=P(CCO)(c1ccccc1)c1ccccc1 | 0.3 | -8.8 | -0.3 | 15.6
